The source made the active and inactive calls.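 The calls were made as follows, unless noted: active = inhibition of the reporter signal at or above 50%; inactive = inhibition below 50%.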
Legend:
[1] = inhibitors of TNFa-induced NFkB p65 translocation, primary screen, imaging, HUVEC, MLSMR starter and 10KST1 sets (AID 438;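 active = inhibition above 20% together with a positive visual image hit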;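 also: compound added about 3h40 before a 20 min TNFalpha stimulation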;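 as to inhibition: signal is the nuclear over cytoplasmic p65 intensity ratio per well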); details: HUVEC TNFa-induced p65 nuclear translocation; cell count: measured here: nuclei count (cytotoxicity indicator), at 2.08 µM; inhibition: at 2 µM, stronger effect = higher value, 0% TNFa-plus-vehicle, 100% no-TNFa wells
[2] = reduction of polyQ htt aggregates in cells – imaging, exon1htt(103Q)mCFP cells, high-content imaging, primary screen (AID 483;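 active = visual image review flags a hit and inhibition of aggregation exceeds 20%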;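 also: compound exposure lasted 3 days before fixation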;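 as to nuclei count: percent of the per-plate median nuclei count of sample wells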); details: exon1htt(103Q)mCFP cell line, aggregate imaging, at 2 µM; inhibition of aggregation: stronger effect = higher value; nuclei count: measured here: cell count, toxicity
[3] = endothelial E-selectin expression blockers – imaging, HUVEC, immunofluorescence, MLSMR starter and 10KST1 sets, primary screen (AID 487;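 active = visually confirmed hit in the image check and inhibition above 20%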;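 as to inhibition: signal is fraction of cell area covered by stained E-selectin grains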;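 as to nuclei count: 100% = median nuclei count of all wells on the same plate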); details: HUVEC TNFalpha-induced E-selectin immunofluorescence imaging, at 2 µM; inhibition: stronger effect = higher value; nuclei count: measured here: cell number, toxicity
[4] = target: Voltage-gated potassium channel subunit beta-2 (Rattus norvegicus) (UniProt P62483); test: inhibitors of rat Kvbeta2 reductase activity – biochemical, NADPH fluorescence, primary screen (AID 622;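 active = fluorescence slope higher than the sample average by over 3 SD, cut at about -0.22 in these data, passing the limit was not always enough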;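 also: slope of raw intensity against log time taken from 70 to 1610 s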); details: recombinant KvBeta, 4-cyanobenzaldehyde reduction, at 10 µM, stronger effect = higher value
Chain of Voltage-gated potassium channel subunit beta-2 (Rattus norvegicus) (P62483 whole entry, looked up): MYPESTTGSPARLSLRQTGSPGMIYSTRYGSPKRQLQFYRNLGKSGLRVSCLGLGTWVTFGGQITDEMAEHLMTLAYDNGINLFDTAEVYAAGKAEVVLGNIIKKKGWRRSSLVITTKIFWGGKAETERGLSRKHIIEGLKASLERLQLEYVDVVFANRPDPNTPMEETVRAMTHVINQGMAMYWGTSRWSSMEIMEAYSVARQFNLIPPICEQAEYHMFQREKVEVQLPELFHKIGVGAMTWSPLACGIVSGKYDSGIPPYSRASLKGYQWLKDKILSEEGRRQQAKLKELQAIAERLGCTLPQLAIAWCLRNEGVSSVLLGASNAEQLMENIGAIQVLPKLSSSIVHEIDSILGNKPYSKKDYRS

[5] = target: Voltage-gated potassium channel subunit beta-2 (Rattus norvegicus) (UniProt P62483); test: enhancers of rat Kvbeta2 NADPH turnover – biochemical, NADPH fluorescence, primary screen (AID 623;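 active = NADPH fluorescence slope more negative than the mean of all samples by about 3 SD, 99.7% confidence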;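 also: fluorescence intensity change per second fitted from 20 to 320 s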); details: Recombinant KvBeta, NADPH fluorescence decrease slope, 10 min; at 10 µM; stronger effect = lower value
[6] = target: Alpha-2C adrenergic receptor (Homo sapiens) (UniProt P18825); test: compounds altering alpha2C-coupled GIRK flux – cell-based, HEK293 alpha2C/GIRK1/2, thallium flux, primary screen (AID 624;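 active = fluorescence slope after compound addition differing from the mean of all screened samples at 99.7% confidence, in either direction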;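 also: slope of fluorescence ratio to pre-addition baseline per second over 15 to 24 s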); details: thallium flux BTC fluorescence, at 10 µM, actives lie on both sides
Chain of Alpha-2C adrenergic receptor (Homo sapiens) (P18825 whole entry, looked up): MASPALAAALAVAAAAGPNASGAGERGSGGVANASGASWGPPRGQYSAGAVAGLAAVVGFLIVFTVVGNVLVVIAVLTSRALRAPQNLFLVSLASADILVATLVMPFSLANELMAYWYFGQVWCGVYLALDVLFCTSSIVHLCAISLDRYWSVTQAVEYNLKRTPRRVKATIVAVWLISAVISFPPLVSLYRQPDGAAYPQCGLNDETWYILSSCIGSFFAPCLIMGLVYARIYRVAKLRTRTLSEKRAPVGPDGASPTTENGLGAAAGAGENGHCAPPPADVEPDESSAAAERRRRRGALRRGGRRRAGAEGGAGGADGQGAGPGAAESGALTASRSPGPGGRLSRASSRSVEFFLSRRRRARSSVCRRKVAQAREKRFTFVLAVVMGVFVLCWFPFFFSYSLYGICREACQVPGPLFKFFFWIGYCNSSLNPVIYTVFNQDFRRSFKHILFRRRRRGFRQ

[7] = blockers of RIG-like receptor reporter activation – cell-based, Sendai virus stimulus, luciferase, 10K MLSCN set, TLR/RLR signaling modifier project, primary screen (AID 602276;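 active = inhibition at or above 50% at 10 µM; inactive = inhibition below 50%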;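 also: firefly luciferase from ISG56 promoter only with Renilla not read in this screen; 0% = Sendai virus plus DMSO and 100% = medium plus DMSO without virus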); details: HEK293 RL24 IRF3 luciferase reporter, at 10 µM, stronger effect = higher value
[8] = TLR3 IRF3 reporter activation blockers – cell-based, poly I:C stimulus, luciferase, 10K MLSCN set, primary screen (AID 602277); details: HEK293-TLR3 RL24 IRF3 luciferase reporter, at 10 µM, stronger effect = higher value

| Structure (SMILES) | cell count [1] | inhibition [1] | inhibition of aggregation [2] | nuclei count [2] [%] | inhibition [3] | nuclei count [3] [%] | fluorescence slope [4] | NADPH fluorescence slope [5] | slope [6] | inhibition [7] | inhibition [8] |
| --- | --- | --- | --- | --- | --- | --- | --- | --- | --- | --- | --- |
| Cc1nnc(SCC(=O)N(C(C)C)C(C)C)nc1C | 430 | 7% (inactive) | -8.2% (inactive) | 101 | -106% (inactive) | 115 | -0.599 (inactive) | -3.9e-05 (inactive) | 0.00322 (inactive) | 6.7% (inactive) | 8.25% (inactive) |
| Cc1ccc(CCNC(=O)CC2Oc3ccc(C)cc3NC2=O)cc1 (stereo unspecified) | 644 | 5.5% (inactive) | -11.9% (inactive) | 105 | -33.5% (inactive) | 124 | -0.558 (inactive) | 1.2e-05 (inactive) | 0.00676 (inactive) | -18.4% (inactive) | 2.52% (inactive) |
| CC1(C)C(c2ccccc2)=NC(c2ccccc2)N1O (stereo unspecified) | 422 | -2.8% (inactive) | 1.2% (inactive) | 107 | -22.6% (inactive) | 113 | -0.428 (inactive) | -3e-05 (inactive) | 0.0012 (inactive) | 5.11% (inactive) | 35.3% (inactive) |
| CC1CCN(Cc2nc3c(c(=O)n(C)c(=O)n3C)n2Cc2cccc3ccccc23)CC1 | 703 | -22.3% (inactive) | 12.7% (inactive) | 105 | -26.6% (inactive) | 131 | -0.427 (inactive) | -2.4e-05 (inactive) | 0.00536 (inactive) | 13.1% (inactive) | 41.7% (inactive) |
| CCOC(=O)CSc1nnc(-c2ccc(NS(=O)(=O)c3ccc(C)cc3)cc2)o1 | 813 | -6.7% (inactive) | -0.7% (inactive) | 98.9 | -37.7% (inactive) | 108 | -0.433 (inactive) | -4.4e-05 (inactive) | 0.00389 (inactive) | 8.31% (inactive) | 29.4% (inactive) |
| CN(C)c1ccc(/C=C/c2ccncc2)cc1 | 311 | -5.5% (inactive) | 22.3% (inactive) | 83.5 | -76.4% (inactive) | 87.8 | -0.382 (inactive) | 1.7e-05 (inactive) | 0.00338 (inactive) | -62.5% (inactive) | -181% (inactive) |
| CCn1c2ccccc2c2cc(N)ccc21 | 705 | -34.5% (inactive) | 17.8% (inactive) | 91.5 | -37.7% (inactive) | 107 | -0.458 (inactive) | 5.8e-06 (inactive) | 0.00355 (inactive) | 8.66% (inactive) | 15.3% (inactive) |
| C/C=C/Cn1c(SCCCc2ccccc2)nc2c1c(=O)[nH]c(=O)n2C | 658 | -6.4% (inactive) | -13.8% (inactive) | 101 | -13.9% (inactive) | 102 | -0.517 (inactive) | -1.9e-05 (inactive) | 0.00629 (inactive) | 1.4% (inactive) | 5.27% (inactive) |
| N#Cc1c2n(c(=S)n(-c3ccccn3)c1=O)CCCCC2 | 588 | -26.4% (inactive) | -14.8% (inactive) | 111 | -117% (inactive) | 144 | -0.477 (inactive) | -4.9e-05 (inactive) | 0.00579 (inactive) | -7.7% (inactive) | 11% (inactive) |
| CCOc1ccc(C(=O)CN2CCN(S(=O)(=O)c3ccc(OC)cc3)CC2)cc1 | 599 | -2.9% (inactive) | -3.6% (inactive) | 106 | -29.2% (inactive) | 92.2 | -0.391 (inactive) | -4.7e-05 (inactive) | 0.00338 (inactive) | -2.61% (inactive) | 21.2% (inactive) |
| Cc1oc(C(=O)O)cc1CSCc1cc(C(=O)O)c(C)o1 | 403 | -9.3% (inactive) | -21.1% (inactive) | 102 | -15.5% (inactive) | 118 | -0.508 (inactive) | 3.2e-05 (inactive) | 0.00721 (inactive) | -20.7% (inactive) | -5.67% (inactive) |
| CCOC(=O)N1CCC(N2C(=O)c3ccccc3C2Nc2ccc3c(C)cc(=O)oc3c2)CC1 (stereo unspecified) | 654 | 2.3% (inactive) | -19.4% (inactive) | 101 | -65.6% (inactive) | 121 | -0.0451 (active) | -9.7e-08 (inactive) | 0.00764 (inactive) | 14.2% (inactive) | 18% (inactive) |
| N#Cc1c(/N=C/c2cccs2)sc2c1CCCCC2 | 636 | -14.8% (inactive) | -34.1% (inactive) | 127 | -14.2% (inactive) | 127 | -0.598 (inactive) | -2.1e-05 (inactive) | 0.0029 (inactive) | 30.4% (inactive) | -5.24% (inactive) |
| CC(=O)c1cc(-c2ccc(F)cc2)n(CCC(=O)Nc2cc(C)[nH]n2)c1C | 360 | 0% (inactive) | -4.1% (inactive) | 102 | 0% (inactive) | 118 | -0.507 (inactive) | -3.1e-05 (inactive) | 0.00525 (inactive) | 4.04% (inactive) | 25.9% (inactive) |
| O=C1CC(N2CCN(c3cccc(C(F)(F)F)c3)CC2)C(=O)N1c1ccccc1 (stereo unspecified) | 622 | -1.5% (inactive) | -3.8% (inactive) | 117 | 64.7% (active) | 75.3 | -0.473 (inactive) | -1.5e-05 (inactive) | 0.00274 (inactive) | 7.76% (inactive) | 27.1% (inactive) |
| O=C1CCCc2c1cc(C(=O)NCCCN1CCOCC1)c(=O)n2-c1ccc(Cl)cc1 | 568 | 2.5% (inactive) | 0.1% (inactive) | 99.5 | -2.6% (inactive) | 122 | -0.546 (inactive) | -4e-05 (inactive) | 0.00614 (inactive) | 10.7% (inactive) | 45.8% (inactive) |
| COc1ccc(Oc2c(C)oc3cc(OC(=O)N4CCOCC4)ccc3c2=O)cc1 | 770 | -4.9% (inactive) | 11.1% (inactive) | 95.2 | -28.1% (inactive) | 112 | -0.402 (inactive) | 2.6e-05 (inactive) | 0.00567 (inactive) | 3.22% (inactive) | -6.73% (inactive) |
| CN1CCN(C(=O)c2ccc3c(=O)n(CCc4ccccc4)c(=S)[nH]c3c2)CC1 | 551 | -13.1% (inactive) | -0.8% (inactive) | 77 | -44.1% (inactive) | 98.9 | -0.459 (inactive) | 5.7e-06 (inactive) | 0.00697 (inactive) | 4.3% (inactive) | 23.3% (inactive) |
| O=C(CCn1cccc1)N1CCc2ccccc21 | 281 | 6.5% (inactive) | -5.2% (inactive) | 108 | -12% (inactive) | 106 | -0.554 (inactive) | 2e-05 (inactive) | 0.00578 (inactive) | -13.2% (inactive) | -44.8% (inactive) |
| COc1ccc(C(=O)c2ccccc2)c(O)c1 | 585 | -2.6% (inactive) | 6.6% (inactive) | 94.1 | 1.3% (inactive) | 97.5 | -0.443 (inactive) | 2.6e-05 (inactive) | 0.00543 (inactive) | -1.71% (inactive) | -8.45% (inactive) |
| CCOC(=O)/C=C1\SCC(=O)N1Cc1ccc(Br)cc1 | 562 | -4.8% (inactive) | -14.9% (inactive) | 96 | -49.7% (inactive) | 116 | -0.462 (inactive) | -0.000366 (inactive) | 0.00633 (inactive) | 10.8% (inactive) | 20% (inactive) |
| Cn1c(=O)c2c(nc(SCCCC#N)n2Cc2ccccc2F)n(C)c1=O | 601 | 4.5% (inactive) | -13.6% (inactive) | 109 | -51% (inactive) | 119 | -0.416 (inactive) | -2.8e-05 (inactive) | 0.00541 (inactive) | 12.9% (inactive) | 36.5% (inactive) |
| CCOc1ccc(Oc2nc(Nc3ccc(C)cc3)nc(N(C)C)n2)nn1 | 619 | -0.3% (inactive) | 25.8% (inactive) | 71.1 | -14.3% (inactive) | 106 | -0.491 (inactive) | -4.9e-05 (inactive) | 0.00543 (inactive) | -17.8% (inactive) | 1.23% (inactive) |
| Cn1cccc1Cc1nnc(SCC(=O)N2CCOCC2)n1-c1ccc(F)cc1 | 585 | 5.8% (inactive) | 26.9% (inactive) | 89.6 | 55.7% (active) | 96.2 | -0.527 (inactive) | -3.5e-05 (inactive) | 0.00693 (inactive) | 12.2% (inactive) | 28.3% (inactive) |
| Cc1cccc(CC(=O)Nc2c3c(nn2-c2cccc(Cl)c2)CS(=O)C3)c1 (stereo unspecified) | 394 | 1% (inactive) | -17.3% (inactive) | 106 | -27.9% (inactive) | 110 | -0.57 (inactive) | 2.8e-05 (inactive) | 0.00504 (inactive) | -10.3% (inactive) | -33.4% (inactive) |
| Cc1ccc(-c2cc(C(F)F)nc(NCC3CCCO3)n2)cc1 (stereo unspecified) | 647 | 1.4% (inactive) | 15.9% (inactive) | 87.5 | -135% (inactive) | 128 | -0.524 (inactive) | 1.3e-05 (inactive) | 0.00547 (inactive) | -25.4% (inactive) | -60.9% (inactive) |
